# Assay results: PubChem BioAssay (NCATS)
# “And” between values parts separate entries of the source, which are not always exact repeats. Equal values may be shown once. Records with an inconclusive call do not appear. A call without a number means that no potency is given here. Unmarked numbers belong to inactive results. The source made the active and inactive calls. Calls follow the shape of the dose curve; as a rule, active = well fitted curve in the direction sought with a large enough effect; inconclusive = small, poorly fitted or top-dose-only effect, or another doubt; inactive = no such curve, though single readings can be large; an effect the other way counts as inactive or inconclusive. Peptide text beside a SMILES is read from it.
# Tests used:
# [1] = qHTS of pediatric cancer cell lines to identify multiple opportunities for drug repurposing: Primary screen for LAN-5 cells (AID 1347100); also: potency is read from the fitted curve at half-maximal effect
# How it was run: (§1)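 Viability after 48 h compound treatment at 37C, 500-1,000 cells/well, read as ATP luminescence with CellTiter-Glo. Primary screens used 11-point (MIPE, 0.78 nM-46 µM) or 8-point (NPC, 0.59 nM-46 µM) final concentrations; follow-up screens used 11-point dilutions.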
# [2] = qHTS of pediatric cancer cell lines to identify multiple opportunities for drug repurposing: Primary screen for BT-12 cells (AID 1347101); also: nearly all actives have a fitted effect of over 25% in size; also: potency is read from the fitted curve at half-maximal effect
# How it was run: (§2)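 Cells (500-1,000/well) rested 5 h, then received compounds for 48 h; metabolically active cells were measured by CellTiter-Glo luminescence. Final concentrations spanned up to 46 µM (MIPE, 11-point) or 0.59 nM-46 µM (NPC, 8-point) in primary screens, 11-point in follow-ups.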
# [3] = qHTS of pediatric cancer cell lines to identify multiple opportunities for drug repurposing: Primary screen for Rh18 cells (AID 1347102); also: nearly all actives have a fitted effect of over 65% in size; also: potency is read from the fitted curve at half-maximal effect
# How it was run: as §1
# [4] = qHTS of pediatric cancer cell lines to identify multiple opportunities for drug repurposing: Primary screen for OHS-50 cells (AID 1347103); also: nearly all actives have a fitted effect of over 40% in size; also: potency is read from the fitted curve at half-maximal effect
# How it was run: as §2
# [5] = qHTS of pediatric cancer cell lines to identify multiple opportunities for drug repurposing: Primary screen for MG 63 (6-TG R) cells (AID 1347105); also: nearly all actives have a fitted effect of over 50% in size; also: potency is read from the fitted curve at half-maximal effect
# How it was run: (§3)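 Cells plated at 500-1,000/well in growth medium, compounds added after 5 h. MIPE tested at 11 points (from 0.78 nM), NPC at 8 points (from 0.59 nM). CellTiter-Glo luminescence after 48 h; concentration-response curves from primary screen.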
# [6] = qHTS of pediatric cancer cell lines to identify multiple opportunities for drug repurposing: Primary screen for control Hh wild type fibroblast cells (AID 1347106); also: nearly all actives have a fitted effect of over 55% in size; also: potency is read from the fitted curve at half-maximal effect
# How it was run: as §1
# [7] = qHTS of pediatric cancer cell lines to identify multiple opportunities for drug repurposing: Primary screen for Rh30 cells (AID 1347107); also: series mostly up to about 46 µM; nearly all actives have a fitted effect of over 75% in size
# How it was run: as §1
# [8] = qHTS of pediatric cancer cell lines to identify multiple opportunities for drug repurposing: Confirmatory screen for SK-N-MC cells (AID 1347111);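 also: cells exposed to compound for 48 h before the readout; nearly all actives have a fitted effect of over 70% in size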; also: potency is read from the fitted curve at half-maximal effect
# How it was run: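 SK-N-MC cells at 500-1,000 cells/well in growth media were pre-incubated 5 h, then exposed to compounds at 11-point dilutions for 48 h at 37 degrees C, 5% CO2. Viability was read as CellTiter-Glo luminescence.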
# [9] = qHTS of pediatric cancer cell lines to identify multiple opportunities for drug repurposing: Confirmatory screen for BT-37 cells (AID 1347117); also: nearly all actives have a fitted effect of over 55% in size; also: potency is read from the fitted curve at half-maximal effect
# How it was run: as §1
# [10] = qHTS of pediatric cancer cell lines to identify multiple opportunities for drug repurposing: Confirmatory screen for U-2 OS cells (AID 1347122); also: nearly all actives have a fitted effect of over 65% in size; also: potency is read from the fitted curve at half-maximal effect
# How it was run: as §1
# [11] = qHTS of pediatric cancer cell lines to identify multiple opportunities for drug repurposing: Confirmatory screen for Rh41 cells (AID 1347123);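 also: 48 h compound exposure; nearly all actives have a fitted effect of over 60% in size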; also: potency is read from the fitted curve at half-maximal effect
# How it was run: as §1
# [12] = qHTS of pediatric cancer cell lines to identify multiple opportunities for drug repurposing: Primary screen for RD cells (AID 1347104); also: nearly all actives have a fitted effect of over 55% in size; also: potency is read from the fitted curve at half-maximal effect
# How it was run: as §3
# [13] = qHTS of pediatric cancer cell lines to identify multiple opportunities for drug repurposing: Primary screen for Rh41 cells (AID 1347108); also: nearly all actives have a fitted effect of over 70% in size; also: potency is read from the fitted curve at half-maximal effect
# How it was run: as §3
# [14] = qHTS of pediatric cancer cell lines to identify multiple opportunities for drug repurposing: Confirmatory screen for NB1643 cells (AID 1347109); also: nearly all actives have a fitted effect of over 45% in size; also: potency is read from the fitted curve at half-maximal effect
# How it was run: as §1
# [15] = qHTS of pediatric cancer cell lines to identify multiple opportunities for drug repurposing: Confirmatory screen for A673 cells (AID 1347110); also: nearly all actives have a fitted effect of over 65% in size; also: potency is read from the fitted curve at half-maximal effect
# How it was run: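 A673 cells at 500-1,000 cells/well were dosed 5 h after plating, in dilution series up to 46 uM final; primary runs used 8 or 11 points and confirmatory runs used 11 points. Viability was read by CellTiter-Glo luminescence after 48 h, against DMSO and 2.3 uM bortezomib controls.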
# [16] = qHTS of pediatric cancer cell lines to identify multiple opportunities for drug repurposing: Confirmatory screen for NB-EBc1 cells (AID 1347115); also: nearly all actives have a fitted effect of over 45% in size; also: potency is read from the fitted curve at half-maximal effect
# How it was run: as §1
# [17] = qHTS of pediatric cancer cell lines to identify multiple opportunities for drug repurposing: Confirmatory screen for SJ-GBM2 cells (AID 1347116); also: nearly all actives have a fitted effect of over 60% in size; also: potency is read from the fitted curve at half-maximal effect
# How it was run: (§4)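 Viability measured as metabolically active cells via CellTiter-Glo luminescence following 48 hours of compound exposure, 11-point dilutions in confirmatory testing. 500-1,000 cells/well plated 5 hours before dosing; controls were DMSO and 2.3 µM bortezomib.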
# [18] = qHTS of pediatric cancer cell lines to identify multiple opportunities for drug repurposing: Confirmatory screen for TC32 cells (AID 1347118); also: nearly all actives have a fitted effect of over 65% in size; also: potency is read from the fitted curve at half-maximal effect
# How it was run: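 qHTS, TC32, 48 h drug treatment, CellTiter-Glo luminescence as a proxy for metabolically active cells; primary top concentration 46 µM (MIPE 11-pt, NPC 8-pt); confirmatory 11-pt.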
# [19] = qHTS of pediatric cancer cell lines to identify multiple opportunities for drug repurposing: Confirmatory screen for BT-12 cells (AID 1347112); also: nearly all actives have a fitted effect of over 55% in size; also: potency is read from the fitted curve at half-maximal effect
# How it was run: as §1
# [20] = qHTS of pediatric cancer cell lines to identify multiple opportunities for drug repurposing: Confirmatory screen for DAOY cells (AID 1347114); also: nearly all actives have a fitted effect of over 65% in size; also: potency is read from the fitted curve at half-maximal effect
# How it was run: as §4
structure (smiles),measurement,setting,value
Cc1ccc(Nc2nccc(N(C)c3ccc4c(C)n(C)nc4c3)n2)cc1S(N)(=O)=O,Potency,[1],18.7 µM (active)
same,Potency,[2],12.3 µM (active) and 15.3 µM (active)
same,Potency,[3],16.6 µM (active)
same,Potency,[4],5.5 µM (active)
same,Potency,[5],66.8 nM (active)
same,Potency,[6],inactive
same,Potency,[7],inactive
same,Potency,[8],18.5 µM (active)
same,Potency,[9],inactive
same,Potency,[10],18.5 µM (active)
same,Potency,[11],10.4 µM (active)
COc1cc2c(N3CCN(C(=O)Nc4ccc(OC(C)C)cc4)CC3)ncnc2cc1OCCCN1CCCCC1,Potency,[1],18.7 µM (active)
same,Potency,[2],24.3 µM (active)
same,Potency,[4],27.3 µM (active) and 19.5 µM (active)
same,Potency,[12],26.4 µM (active) and 26.6 µM (active)
same,Potency,[5],inactive
same,Potency,[7],inactive
Cc1cccc(C#Cc2ccccc2)n1,Potency,[1],inactive
same,Potency,[2],inactive
same,Potency,[3],inactive
same,Potency,[6],inactive
C[C@H](Cc1ccc(O)c(O)c1)[C@@H](C)Cc1ccc(O)c(O)c1,Potency,[1],10.5 µM (active)
same,Potency,[2],15.3 µM (active)
same,Potency,[3],18.7 µM (active)
same,Potency,[4],24.3 µM (active)
same,Potency,[6],inactive
same,Potency,[13],11.8 µM (active)
O=C(O)c1cccnc1Nc1cccc(C(F)(F)F)c1,Potency,[1],inactive
same,Potency,[2],inactive
same,Potency,[3],inactive
same,Potency,[4],inactive
same,Potency,[12],inactive
same,Potency,[5],inactive
same,Potency,[7],inactive
same,Potency,[13],inactive
CN(C)C(=O)COC(=O)Cc1ccc(OC(=O)c2ccc(N=C(N)N)cc2)cc1,Potency,[1],inactive
same,Potency,[2],inactive
same,Potency,[3],inactive
same,Potency,[4],inactive
same,Potency,[12],inactive
same,Potency,[5],inactive
same,Potency,[7],inactive
same,Potency,[13],inactive
Cc1cc(Cl)ccc1OCCCC(=O)NO,Potency,[1],2.64 µM (active)
same,Potency,[2],inactive
same,Potency,[12],18.7 µM (active)
same,Potency,[5],7430 nM (active)
same,Potency,[13],14.8 µM (active)
C[C@H](Cn1cnc2c(N)ncnc21)OCP(=O)(O)O,Potency,[1],inactive
same,Potency,[2],inactive
same,Potency,[3],inactive
same,Potency,[4],inactive
same,Potency,[12],inactive
same,Potency,[5],inactive
same,Potency,[7],inactive
same,Potency,[13],inactive
O=c1c(O)c(-c2cc(O)c(O)c(O)c2)oc2cc(O)cc(O)c12,Potency,[1],inactive
same,Potency,[2],inactive
same,Potency,[3],inactive
same,Potency,[12],inactive
same,Potency,[7],inactive
Nc1nc(OCc2ccccc2)c2[nH]cnc2n1,Potency,[1],inactive
same,Potency,[2],inactive
same,Potency,[3],inactive
same,Potency,[12],inactive
same,Potency,[5],inactive
same,Potency,[6],inactive
same,Potency,[7],inactive
same,Potency,[14],inactive
same,Potency,[15],inactive
same,Potency,[8],inactive
same,Potency,[16],inactive
same,Potency,[17],inactive
same,Potency,[18],inactive
same,Potency,[10],inactive
same,Potency,[11],inactive
CN(C)c1ccc2nc3ccc(=[N+](C)C)cc-3sc2c1,Potency,[1],1.68 µM (active)
same,Potency,[2],6.85 µM (active) and 3.09 µM (active)
same,Potency,[3],7.43 µM (active) and 3.35 µM (active)
same,Potency,[4],1.37 µM (active) and 872 nM (active)
same,Potency,[12],2.35 µM (active) and 3.76 µM (active)
same,Potency,[5],3.72 µM (active) and 2.11 µM (active)
same,Potency,[6],11.9 µM (active)
same,Potency,[13],5.9 µM (active) and 6.68 µM (active)
same,Potency,[14],3.29 µM (active)
same,Potency,[15],8.27 µM (active)
same,Potency,[8],1.17 µM (active)
same,Potency,[19],1.04 µM (active)
same,Potency,[20],4.65 µM (active)
same,Potency,[16],6.57 µM (active)
same,Potency,[17],1.47 µM (active)
same,Potency,[9],0.928 µM (active)
same,Potency,[18],2.61 µM (active)
same,Potency,[10],2.93 µM (active)
same,Potency,[11],2.61 µM (active)
O=c1oc2cc(O)ccc2s1,Potency,[1],inactive
same,Potency,[2],inactive
same,Potency,[3],inactive
same,Potency,[4],inactive
same,Potency,[5],inactive
same,Potency,[6],inactive
same,Potency,[7],inactive
same,Potency,[13],inactive
COC(=O)[C@H](Cc1ccccc1)NC(=O)[C@@H](N)CC(=O)O (H-Asp-Phe-OMe),Potency,[1],inactive
same,Potency,[2],inactive
same,Potency,[3],inactive
same,Potency,[4],inactive
same,Potency,[12],inactive
same,Potency,[5],inactive
same,Potency,[7],inactive
same,Potency,[13],inactive
COC(=O)C1=C(C)NC(C)=C(C(=O)OC(C)C)C1c1cccc2nonc12 (centres undefined),Potency,[1],inactive
same,Potency,[2],inactive
same,Potency,[3],inactive
same,Potency,[4],inactive
same,Potency,[12],inactive
same,Potency,[6],inactive
same,Potency,[7],inactive
same,Potency,[13],inactive
CCCCc1ccc2nc(NC(=O)OC)[nH]c2c1,Potency,[1],0.0118 µM (active)
same,Potency,[2],27.3 nM (active) and 61.7 nM (active)
same,Potency,[3],inactive
same,Potency,[4],15.3 nM (active) and 61.7 nM (active)
same,Potency,[7],inactive
same,Potency,[14],0.657 µM (active)
same,Potency,[15],0.329 µM (active)
same,Potency,[8],0.329 µM (active)
same,Potency,[20],0.185 µM (active)
same,Potency,[16],1.47 µM (active)
same,Potency,[17],3.29 µM (active)
same,Potency,[9],0.414 µM (active)
same,Potency,[18],0.293 µM (active)
same,Potency,[10],0.329 µM (active)
same,Potency,[11],0.131 µM (active)
Cc1cc2cc3c(C)cc(=O)oc3c(C)c2o1,Potency,[1],inactive
same,Potency,[2],inactive
same,Potency,[3],inactive
same,Potency,[4],inactive
same,Potency,[5],inactive
same,Potency,[6],inactive
same,Potency,[7],inactive
O=C(NOCC1CC1)c1ccc(F)c(F)c1Nc1ccc(I)cc1Cl,Potency,[1],16.8 µM (active) and 16.6 µM (active)
same,Potency,[4],19.3 µM (active)
same,Potency,[12],9.44 µM (active) and 5.26 µM (active)
same,Potency,[5],26.6 µM (active) and 11.8 µM (active)
same,Potency,[6],inactive
Cc1ccc(S(=O)(=O)NC(=O)NN2CC3CCCC3C2)cc1 (centres undefined),Potency,[2],inactive
same,Potency,[3],inactive
same,Potency,[5],inactive
same,Potency,[6],inactive
same,Potency,[7],inactive
same,Potency,[13],inactive
CCCCN(CCCC)CCC(O)c1cc2c(Cl)cc(Cl)cc2c2cc(C(F)(F)F)ccc12 (centres undefined),Potency,[2],inactive
same,Potency,[3],inactive
same,Potency,[4],30.6 µM (active)
same,Potency,[12],inactive
same,Potency,[5],inactive
same,Potency,[7],inactive
same,Potency,[13],inactive
Clc1ccc(C(Cn2ccnc2)OCc2ccsc2Cl)c(Cl)c1 (centres undefined),Potency,[3],37.6 µM (active)
same,Potency,[4],24.3 µM (active)
same,Potency,[5],inactive
same,Potency,[6],inactive
same,Potency,[7],inactive
same,Potency,[13],inactive
same,Potency,[14],14.7 µM (active)
same,Potency,[15],20.8 µM (active)
same,Potency,[8],11.7 µM (active)
same,Potency,[19],16.5 µM (active)
same,Potency,[17],inactive
same,Potency,[9],7.37 µM (active)
same,Potency,[18],11.7 µM (active)
O=C1c2c(O)cc(O)cc2OC(c2ccc(O)c(O)c2)C1O (centres undefined),Potency,[2],inactive
same,Potency,[3],inactive
same,Potency,[12],inactive
same,Potency,[5],inactive
same,Potency,[7],inactive
same,Potency,[13],inactive
same,Potency,[14],inactive
same,Potency,[15],inactive
same,Potency,[8],inactive
same,Potency,[19],inactive
same,Potency,[20],inactive
same,Potency,[16],inactive
same,Potency,[17],inactive
same,Potency,[9],inactive
same,Potency,[18],inactive
same,Potency,[10],inactive
same,Potency,[11],inactive
